Measurements published in PubChem BioAssay AID1159580 (chemical genetic matrix, 2015).
About 2,000 (36%) of roughly 5,500 compounds were called active. About 18% were inconclusive and are not listed. Rule as the data show it: active = normalized growth mostly below about 0.91 (no sharp cut-off); inconclusive = no clear call, values can overlap the other calls; inactive = mostly above about 0.92. Some of the results follow.

Experiment: chemical genetic growth profiling, strain panel (AID 1159580);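 also: tested at 20 µM; growth read once vehicle control cultures reached saturation at 30 °C; 1 = growth at the plate median or of vehicle wells; lower values mean less growth of the strain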
Details: S. cerevisiae deletion strains, growth OD
[1] = locus YDL101C, strain DUN1, hits give low values
[2] = locus YHR030C, strain SLT2, hits give low values
[3] = locus YAL013W, strain DEP1, hits give low values
[4] = locus YBR229C, strain ROT2, hits give low values
[5] = locus YDR150W, strain NUM1, hits give low values
[6] = locus YEL061C, strain CIN8, hits give low values
[7] = locus YGR078C, strain PAC10, hits give low values
[8] = locus YHR087W, strain rtc3, hits give low values
[9] = locus YJR043C, strain POL32, hits give low values
[10] = locus YJR075W, strain HOC1, hits give low values
[11] = locus YLR039C, strain RIC1, hits give low values
[12] = locus YLR058C, strain SHM2 (second series), hits give low values
[13] = locus YLR085C, strain ARP6, hits give low values
[14] = locus YLR262C, strain YPT6, hits give low values
[15] = locus YML094W, strain GIM5, hits give low values
[16] = locus YMR219W, strain ESC1, hits give low values
[17] = locus YMR263W, strain SAP30, hits give low values
[18] = locus YNL153C, strain GIM3, hits give low values
[19] = locus YNL298W, strain CLA4 (second series), hits give low values
[20] = locus YNL322C, strain KRE1, hits give low values
[21] = locus YNR030W, strain Alg12, hits give low values
[22] = locus YPL055C, strain LGE1, hits give low values
[23] = locus YPL241C, strain CIN2, hits give low values
[24] = locus YPR135W, strain CTF4, hits give low values

Measured: normalized growth

N/C(=N/OC(=O)c1ccc(Cl)cc1)c1ccc(F)cc1F
active: locus YDL132W, strain cdc53, hits give low values 0.879 | locus YDL214C, strain PRR2, hits give low values 0.559 | locus YDR054C, strain cdc34, hits give low values 0.871 | locus YDR477W, strain SNF1, hits give low values 0.491 | locus YER123W, strain YCK3, hits give low values 0.482 | locus YER133W, strain GLC7, hits give low values 0.446 | locus YFL009W, strain cdc4, hits give low values 0.872 | locus YFR019W, strain FAB1, hits give low values 0.541 | locus YGR040W, strain KSS1, hits give low values 0.505 | locus YGR052W, strain FMP48, hits give low values 0.487 | locus YGR092W, strain DBF2, hits give low values 0.305 | [2] 0.139 | locus YHR079C, strain IRE1, hits give low values 0.244 | locus YHR082C, strain KSP1, hits give low values 0.465 | locus YHR205W, strain SCH9, hits give low values 0.21 | locus YJL095W, strain BCK1, hits give low values 0.243 | locus YJL157C, strain FAR1, hits give low values 0.543 | locus YJR016C, strain ILV3, hits give low values 0.892 | locus YJR066W, strain TOR1 (second series), hits give low values 0.239 | locus YJR066W, strain TOR1, hits give low values 0.309 | locus YKL067W, strain YNK1, hits give low values 0.631 | locus YKL101W, strain HSL1, hits give low values 0.593 | locus YKL193C, strain SDS22, hits give low values 0.887 | locus YKL203C, strain TOR2, hits give low values 0.384 | locus YLR113W, strain HOG1, hits give low values 0.348 | locus YLR133W, strain CKI1, hits give low values 0.659 | locus YLR403W, strain SFP1, hits give low values 0.419 | locus YML070W, strain DAK1, hits give low values 0.556 | locus YMR205C, strain PFK2 (second series), hits give low values 0.684 | locus YMR277W, strain FCP1, hits give low values 0.881 | locus YNL006W, strain LST8, hits give low values 0.896 | locus YNL020C, strain ARK1, hits give low values 0.579 | locus YNL161W, strain CBK1, hits give low values 0.894 | locus YNL183C, strain NPR1, hits give low values 0.37 | locus YNL207W, strain RIO2, hits give low values 0.854 | locus YNL307C, strain MCK1 (second series), hits give low values 0.38 | locus YOL078W, strain AVO1, hits give low values 0.879 | locus YOL136C, strain PFK27, hits give low values 0.542 | locus YOR119C, strain RIO1, hits give low values 0.463 | locus YOR231W, strain MKK1, hits give low values 0.276 | locus YOR329C, strain SCD5, hits give low values 0.899 | locus YPL031C, strain PHO85, hits give low values 0.395 | locus YPL153C, strain RAD53, hits give low values 0.398 | locus YPL204W, strain HRR25, hits give low values 0.425 | locus YPL256C, strain CLN2, hits give low values 0.368 | strain TSCII, hits give low values 0.878
inactive: locus YAR019C, strain CDC15, hits give low values 0.896 | locus YBL105C, strain PKC1, hits give low values 0.917 | locus YBR135W, strain CKS1, hits give low values 0.9 | locus YBR136W, strain MEC1, hits give low values 0.921 | locus YBR160W, strain CDC28, hits give low values 0.903 | locus YDL017W, strain CDC7, hits give low values 0.923 | locus YDL028C, strain MPS1, hits give low values 0.916 | [1] 0.94 | locus YDL108W, strain KIN28, hits give low values 0.914 | locus YDR052C, strain DBF4, hits give low values 0.913 | locus YDR226W, strain ADK1, hits give low values 0.899 | locus YFL029C, strain CAK1, hits give low values 0.889 | locus YFR003C, strain YPI1, hits give low values 0.919 | locus YFR028C, strain CDC14, hits give low values 0.916 | locus YIL147C, strain SLN1, hits give low values 0.91 | locus YJL128C, strain PBS2, hits give low values 0.977 | locus YKL048C, strain ELM1, hits give low values 0.821 | locus YMR001C, strain CDC5, hits give low values 0.891 | locus YNL222W, strain SSU72, hits give low values 0.913 | locus YOR061W, strain CKA2, hits give low values 0.731 | locus YPL209C, strain IPL1, hits give low values 0.902 | locus YPR025C, strain CCL1, hits give low values 0.898 | locus YPR106W, strain ISR1, hits give low values 0.947 | locus YPR111W, strain DBF20, hits give low values 0.936 | strain NNK1, hits give low values 0.917

C/C(=N/NC1=NCCN1)c1ccc(F)cc1
inactive: [3] 1.01 | [4] 0.993 | locus YCL061C, strain MRC1, hits give low values 0.997 | [1] 0.979 | [5] 0.907 | [6] 1.01 | [7] 0.995 | [2] 1.01 | [8] 0.987 | [9] 1 | [10] 0.992 | locus YKL190W, strain CNB1, hits give low values 1.01 | [11] 1.04 | [12] 1.01 | [13] 0.996 | [14] 0.997 | [15] 0.996 | [16] 1 | [17] 0.998 | [18] 0.987 | [19] 1.02 | [20] 1 | [21] 1.01 | [22] 1.01 | [23] 1.03 | [24] 1.02

C/C(=N/OC(=O)c1ccc(Cl)cc1)c1ccc(F)cc1
active: [6] 0.889 | [2] 0.448 | [9] 0.914 | [10] 0.847 | [11] 0.515 | [13] 0.598 | [14] 0.462 | [15] 0.809 | [18] 0.908 | [21] 0.879 | locus YOL006C, strain TOP1, hits give low values 0.467 | [22] 0.811 | [23] 0.829
inactive: [3] 0.946 | [4] 0.96 | [1] 0.952 | [5] 0.913 | [7] 0.961 | [8] 0.953 | [12] 0.982 | [16] 0.957 | [17] 0.939 | locus YNL128W, strain TEP1, hits give low values 0.943 | [19] 0.85 | [20] 0.975 | [24] 0.763
